In all, about 33,000 sequences were measured (“E-score (-0.5 to 0.5)”: median about -8e-05, highest 2% from about 0.23 on). Only a selection was taken, and the highest values are over-represented in it overall.
Each sequence was assayed against T1, Nrg2 (UniProt P38082) (assay: PBM E-score (8-mer binding enrichment) (E-score (-0.5 to 0.5)); higher = stronger / more preferred TF binding). Details: protein concentration: 100 nM; construct: GST-full length.
T1 sequence: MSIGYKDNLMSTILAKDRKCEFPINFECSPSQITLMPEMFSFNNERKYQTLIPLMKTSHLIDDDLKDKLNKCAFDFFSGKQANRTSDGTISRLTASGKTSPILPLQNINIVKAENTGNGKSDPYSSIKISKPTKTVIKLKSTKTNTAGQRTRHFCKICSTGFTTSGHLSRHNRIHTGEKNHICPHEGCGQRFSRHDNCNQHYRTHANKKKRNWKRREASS
Description: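 Universal 'all 10-mer' protein binding microarrays (Agilent AMADID 015681) probed with GST-tagged S. cerevisiae TFs (full-length or DBD) made by in vitro transcription/translation (PURExpress), about 100-200 nM. Bound TF was detected with fluorescent anti-GST. Each ungapped 8-mer (which stands for itself and its reverse complement) is scored by the PBM enrichment score (E-score), a modified Wilcoxon-Mann-Whitney statistic from -0.5 to +0.5, computed with the Universal PBM Analysis Suite. Scale: above 0.35 generally sequence-specific binding.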

Q: With GAAAATGA as the sequence, how does the “PBM E-score” value read?
A: -0.0055

Q: For CGCGGGCC, which “PBM E-score” value is on record?
A: 0.176

Q: AGAAACAC was tested. Which “PBM E-score” value did it give?
A: 0.0617

Q: Which “PBM E-score” value does the source give for ATGGAATA here?
A: 0.235

Q: Which “PBM E-score” value does the source give for ATAGAAGA here?
A: -0.158

Q: ATTGCAGC was tested. Which “PBM E-score” value did it give?
A: 0.0702

Q: TATATGGA was tested. Which “PBM E-score” value did it give?
A: 0.0065

Q: Which “PBM E-score” value does the source give for CTTGCGTC here?
A: -0.00183

Q: How did the “PBM E-score” value turn out when ACTTAGGG was run?
A: 0.0512

Q: With GAGACGAA as the sequence, how does the “PBM E-score” value read?
A: -0.0342

Q: How did the “PBM E-score” value turn out when AAGGGACC was run?
A: 0.424

Q: Which “PBM E-score” value does the source give for GGCCCTGA here?
A: 0.24

Q: With CTCGATTC as the sequence, how does the “PBM E-score” value read?
A: 0.15

Q: Which “PBM E-score” value does the source give for AGCGGATA here?
A: -0.042

Q: For CGGACGAC, which “PBM E-score” value is on record?
A: -0.061

Q: How did the “PBM E-score” value turn out when GTATGAGA was run?
A: 0.133

Q: For ACTACAGG, which “PBM E-score” value is on record?
A: 0.237

Q: For GAGTCTCC, which “PBM E-score” value is on record?
A: -0.178

Q: Which “PBM E-score” value does the source give for TACACCTA here?
A: 0.0327

Q: Which “PBM E-score” value does the source give for AGGCCGGG here?
A: -0.266

Q: Which “PBM E-score” value does the source give for ATAATACC here?
A: 0.171

Q: Which “PBM E-score” value does the source give for GGATCGCC here?
A: 0.0218

Q: ATTTATCA was tested. Which “PBM E-score” value did it give?
A: 0.225

Q: How did the “PBM E-score” value turn out when ATACCGAC was run?
A: -0.243

Q: ATTCGAAC was tested. Which “PBM E-score” value did it give?
A: 0.155

Q: For CTATGGCA, which “PBM E-score” value is on record?
A: -0.0101

Q: For CGAAGACC, which “PBM E-score” value is on record?
A: 0.0649

Q: For AGCGCGCC, which “PBM E-score” value is on record?
A: 0.0741

Q: Which “PBM E-score” value does the source give for AGCGTCGG here?
A: -0.0319

Q: CCTCTCCA was tested. Which “PBM E-score” value did it give?
A: -0.343

Q: Which “PBM E-score” value does the source give for AGCTATAC here?
A: -0.101

Q: For GATATACA, which “PBM E-score” value is on record?
A: 0.0803

Q: For TAGTATGA, which “PBM E-score” value is on record?
A: 0.26

Q: How did the “PBM E-score” value turn out when GAGTAAGA was run?
A: -0.0102

Q: Which “PBM E-score” value does the source give for ATGTATTA here?
A: -0.041

Q: How did the “PBM E-score” value turn out when AAGCGCAA was run?
A: 0.147

Q: For CAGCTGGA, which “PBM E-score” value is on record?
A: 0.123

Q: TGTGAACA was tested. Which “PBM E-score” value did it give?
A: -0.0105

Q: With AAATTATG as the sequence, how does the “PBM E-score” value read?
A: 0.106

Q: With CCGCCCCG as the sequence, how does the “PBM E-score” value read?
A: 0.309

Q: AACAAATG was tested. Which “PBM E-score” value did it give?
A: 0.0558

Q: AACCCTTA was tested. Which “PBM E-score” value did it give?
A: 0.235

Q: For AGCAAATC, which “PBM E-score” value is on record?
A: 0.147

Q: With TCAGAGCA as the sequence, how does the “PBM E-score” value read?
A: -0.0393

Q: With AACAGATG as the sequence, how does the “PBM E-score” value read?
A: -0.0815

Q: How did the “PBM E-score” value turn out when TGCGCTAA was run?
A: 0.0259

Q: How did the “PBM E-score” value turn out when ATTCAGGG was run?
A: 0.367

Q: How did the “PBM E-score” value turn out when CATGGGAA was run?
A: 0.0176

Q: Which “PBM E-score” value does the source give for TACATACA here?
A: 0.199

Q: How did the “PBM E-score” value turn out when ACTCGAGG was run?
A: 0.162

Q: With CTAATAAA as the sequence, how does the “PBM E-score” value read?
A: 0.259

Q: For AGCGCGAG, which “PBM E-score” value is on record?
A: 0.0635

Q: How did the “PBM E-score” value turn out when CCCGCGGG was run?
A: 0.278

Q: For TGAACAAA, which “PBM E-score” value is on record?
A: 0.244

Q: With ATGACAAG as the sequence, how does the “PBM E-score” value read?
A: 0.142

Q: For GTATAGCA, which “PBM E-score” value is on record?
A: 0.078

Q: With CTACAAAG as the sequence, how does the “PBM E-score” value read?
A: 0.116

Q: CTTGCGAC was tested. Which “PBM E-score” value did it give?
A: -0.142

Q: With CGCTGGCA as the sequence, how does the “PBM E-score” value read?
A: 0.0236

Q: How did the “PBM E-score” value turn out when AATAAAGA was run?
A: 0.0604

Q: With ATCGCGCG as the sequence, how does the “PBM E-score” value read?
A: 0.241

Q: CGAAATGA was tested. Which “PBM E-score” value did it give?
A: 0.127

Q: Which “PBM E-score” value does the source give for CCCAGACG here?
A: -0.0304

Q: AACCCCGG was tested. Which “PBM E-score” value did it give?
A: 0.0231

Q: Which “PBM E-score” value does the source give for TAAGTGAA here?
A: 0.0844

Q: With AGCACGGG as the sequence, how does the “PBM E-score” value read?
A: -0.00766

Q: Which “PBM E-score” value does the source give for AACTTATC here?
A: 0.121

Q: ACAAGAGA was tested. Which “PBM E-score” value did it give?
A: 0.24

Q: With CAGATGCA as the sequence, how does the “PBM E-score” value read?
A: -0.158

Q: How did the “PBM E-score” value turn out when CGCATATC was run?
A: 0.293

Q: CCACGGGC was tested. Which “PBM E-score” value did it give?
A: -0.139

Q: CTTAACGA was tested. Which “PBM E-score” value did it give?
A: 0.123

Q: How did the “PBM E-score” value turn out when CCCGCGGA was run?
A: 0.204

Q: For AATATCGC, which “PBM E-score” value is on record?
A: 0.104

Q: How did the “PBM E-score” value turn out when ACCCCTCA was run?
A: 0.0629

Q: For GGAACGCA, which “PBM E-score” value is on record?
A: 0.0954

Q: How did the “PBM E-score” value turn out when GACTTCGA was run?
A: -0.106

Q: With CCTTGGAC as the sequence, how does the “PBM E-score” value read?
A: -0.165

Q: With CAAAGCGG as the sequence, how does the “PBM E-score” value read?
A: -0.0751

Q: How did the “PBM E-score” value turn out when ACTCCCGG was run?
A: -0.0764

Q: For CGGGTCAA, which “PBM E-score” value is on record?
A: -0.0478

Q: How did the “PBM E-score” value turn out when TACTAAAA was run?
A: 0.0854

Q: Which “PBM E-score” value does the source give for AACGAAAC here?
A: 0.117

Q: For ACTATTCG, which “PBM E-score” value is on record?
A: 0.193

Q: Which “PBM E-score” value does the source give for AGCTGGCG here?
A: -0.158

Q: For GCCCTGGA, which “PBM E-score” value is on record?
A: 0.247

Q: CTATATAG was tested. Which “PBM E-score” value did it give?
A: 0.00641

Reference: the supplement of paper PMC3334620
